In PubChem BioAssay:
A number with no mark means an inactive call.

test system: XIP peptide (Xip251-270) binding; test: XIP fragment 251-270 binding compounds – biochemical, small-molecule microarray, fluorescence 635/667 nm, 0.1 µg/mL protein, primary screen (AID 1182); conditions: fluorescent protein binding, 635 nm, higher = more signal, called active from +8 up or from −8 down

**Q.** How did the composite z-score turn out when `CC(C)(C)N1C(=O)[C@H]2[C@H]3[C@H](O)[C@H](O)CC(=NOC[C@@H](O)COCc4ccco4)[C@H]3CC[C@H]2C1=O` was run?
**A.** Its composite z-score is 0.0133.

**Q.** `C#CCCCON=C1C[C@@H](O)[C@@H](O)[C@@H]2[C@@H]3C(=O)N(CC)C(=O)[C@@H]3CC[C@H]12` was tested. Which composite z-score did it give?
**A.** The composite z-score was 0.835.

**Q.** Which composite z-score does the source give for `CC(C)CON=C1C[C@@H](O)[C@@H](O)[C@@H]2[C@@H]3C(=O)N(Cc4ccccc4)C(=O)[C@@H]3CC[C@H]12` here?
**A.** The composite z-score was -0.0404.

**Q.** `CCOC(=O)CCN1C(=O)[C@H]2[C@H]3[C@H](O)[C@H](O)CC(=NOCC(C)C)[C@@H]3CC[C@H]2C1=O` was tested. Which composite z-score did it give?
**A.** Its composite z-score is -0.0503.

**Q.** For `O=C1C=C[C@@H](O)[C@@H]2[C@@H]3C(=O)N(Cc4ccc5c(c4)OCO5)C(=O)[C@@H]3CC[C@@H]12`, which composite z-score is on record?
**A.** Its composite z-score is -0.297.

**Q.** With `CC[C@@H](c1ccccc1)n1c(=O)n2n(c1=O)[C@H]1[C@H](O)[C@@H]3O[C@@H]3C(=NOCc3ccccc3)[C@H]1CC2` as the compound, how does the composite z-score read?
**A.** Its composite z-score is 0.265.

**Q.** With `COC(=O)[C@H](C)NC(=O)CCC1CC(OC(=O)NCc2ccc3c(c2)OCO3)CC2(CCCC(COC(=O)NCc3ccccc3)O2)O1` (stereo partly specified) as the compound, how does the composite z-score read?
**A.** Its composite z-score is 0.361.

**Q.** How did the composite z-score turn out when `COC(=O)[C@H](CCSC)NC(=O)CC=C[C@@H](C)CO` was run?
**A.** The composite z-score was -0.0999.

**Q.** How did the composite z-score turn out when `COc1ccc(COC(=O)NN=C2C[C@@H](O)[C@@H](O)[C@@H]3[C@@H]4C(=O)N(C5CCCCC5)C(=O)[C@@H]4CC[C@@H]23)cc1` was run?
**A.** The composite z-score was 0.524.

**Q.** For `CON=C(C)CCC(=O)OC[C@H]1O[C@H](C#Cc2ccccc2)C=C[C@@H]1Oc1ccc(C)cc1`, which composite z-score is on record?
**A.** Its composite z-score is 0.177.

**Q.** With `CC(=O)OC[C@H]1O[C@@H](ON=C2[C@H]3CCn4c(=O)n(-c5ccccc5)c(=O)n4[C@H]3[C@H](O)[C@@H]3O[C@H]23)[C@H](OC(C)=O)[C@@H](OC(C)=O)[C@@H]1OC(C)=O` as the compound, how does the composite z-score read?
**A.** Its composite z-score is -0.455.

**Q.** Which composite z-score does the source give for `C[C@H]1CC[C@H]2C(=O)OC(COc3ccc(C(C)(C)C)cc3)CN2[C@@H]1c1ccc(Br)cc1` (stereo partly specified) here?
**A.** Its composite z-score is 0.0819.

**Q.** With `CO[C@H]1C[C@@H]2C[C@H](O)CC(CC(=O)O[C@@H](C=CCC(C)C)C[C@@H]3CC[C@H](C)[C@@H](C1)O3)O2` as the compound, how does the composite z-score read?
**A.** Its composite z-score is -0.199.

**Q.** How did the composite z-score turn out when `O=C1CCCC=C1C(O)c1ccc([N+](=O)[O-])cc1` (stereo unspecified) was run?
**A.** The composite z-score was -0.542.

**Q.** How did the composite z-score turn out when `COc1ccc(COC(=O)NN=C2C[C@@H](O)[C@@H](O)[C@@H]3[C@@H]4C(=O)N(Cc5ccc6c(c5)OCO6)C(=O)[C@@H]4CC[C@H]23)cc1` was run?
**A.** Its composite z-score is 0.369.

**Q.** `CON=C(C)CCN1CCc2nc(-c3ccccc3)c(-c3ccccc3)cc2C1` was tested. Which composite z-score did it give?
**A.** The composite z-score was 0.257.

**Q.** `CCN1C(=O)[C@H]2[C@H]3[C@H](O)[C@H](O)CC(=NO[C@H](C)c4cn([C@@H]5COC[C@H]5O)nn4)[C@@H]3CC[C@H]2C1=O` was tested. Which composite z-score did it give?
**A.** Its composite z-score is 0.0118.

**Q.** How did the composite z-score turn out when `CO[C@H]1COC(=O)[C@H](C)COC(=O)[C@H](C)NC(=O)CC=C[C@H]1C` was run?
**A.** Its composite z-score is 0.126.

**Q.** With `CO[C@H]1COC(=O)CCC[C@H](C)[C@@H](OC)COC(=O)CC=C[C@@H]1C` as the compound, how does the composite z-score read?
**A.** Its composite z-score is -0.294.

**Q.** With `CC(C)C(=O)N[C@H]1CCCN1C(=O)C=Cc1ccccc1` as the compound, how does the composite z-score read?
**A.** The composite z-score was 0.934.

**Q.** For `CCOC(=O)CCN1C(=O)[C@H]2[C@H]3[C@H](O)[C@H](O)CC(=NNC(=O)OCC)[C@H]3CC[C@H]2C1=O`, which composite z-score is on record?
**A.** The composite z-score was 3.24.

**Q.** How did the composite z-score turn out when `CC(CCN1CCCc2nc(C)c(C)cc21)=NO[C@H](C)c1cn([C@H](CO)Cc2ccccc2)nn1` was run?
**A.** The composite z-score was -0.0325.

**Q.** How did the composite z-score turn out when `COC(=O)[C@@H]1CC[C@H](C)[C@@H](c2ccc(Br)cc2)N1C[C@H](O)CN=[N+]=[N-]` was run?
**A.** Its composite z-score is 1.12.

**Q.** For `CCOC(=O)CCN1C(=O)[C@H]2[C@H]3[C@H](O)[C@H](O)CC(=NOCC=C(C)CCC=C(C)C)[C@@H]3CC[C@H]2C1=O`, which composite z-score is on record?
**A.** The composite z-score was 0.257.

**Q.** `CCN1C(=O)[C@H]2[C@H]3[C@H](O)[C@H](O)CC(=NNC(=O)OCc4ccccc4)[C@@H]3CC[C@H]2C1=O` was tested. Which composite z-score did it give?
**A.** The composite z-score was -0.425.

**Q.** `COC(=O)[C@@H]1CC[C@H](C)[C@@H](c2ccc(Br)cc2)N1C[C@@H](O)CN=[N+]=[N-]` was tested. Which composite z-score did it give?
**A.** The composite z-score was -0.193.

**Q.** How did the composite z-score turn out when `CC(C)CON=C1C[C@@H](O)[C@@H](O)[C@@H]2[C@@H]3C(=O)N([C@@H](C)c4ccccc4)C(=O)[C@@H]3CC[C@@H]12` was run?
**A.** The composite z-score was 0.0068.

**Q.** Which composite z-score does the source give for `CC(C)CON=C1C[C@@H](O)[C@@H](O)[C@@H]2[C@@H]3C(=O)N(Cc4ccc5c(c4)OCO5)C(=O)[C@@H]3CC[C@@H]12` here?
**A.** The composite z-score was -0.263.

**Q.** Which composite z-score does the source give for `CCOC(=O)[C@H](CC(C)C)NC(=O)CCC1CC(OC(=O)NCCc2ccc(F)cc2)CC2(CCCC(COC(=O)NCCOC)O2)O1` (stereo partly specified) here?
**A.** The composite z-score was 0.0029.

**Q.** `CO[C@@H]1COC(=O)[C@@H]2CCCN2C(=O)[C@@H](C)COC(=O)CCC[C@H]1C` was tested. Which composite z-score did it give?
**A.** Its composite z-score is -0.0308.

**Q.** Which composite z-score does the source give for `CC(=O)OC[C@H]1O[C@H](CC=NOC[C@@H](O)[C@H]2O[C@@H]3OC(C)(C)O[C@@H]3[C@H]2O)C=C[C@@H]1OC(C)=O` here?
**A.** Its composite z-score is 0.232.

**Q.** With `O=C1[C@H]2[C@H]3[C@H](O)[C@H](O)CC(=NO[C@@H]4O[C@H](CO)[C@@H](O)[C@H](O)[C@H]4O)[C@@H]3CC[C@H]2C(=O)N1c1cccc(Oc2ccccc2)c1` as the compound, how does the composite z-score read?
**A.** The composite z-score was 0.311.

**Q.** Which composite z-score does the source give for `CC(C)=NOC(C)CN1CCCc2nc(C)c(C)cc21` (stereo unspecified) here?
**A.** Its composite z-score is 2.19.

**Q.** Which composite z-score does the source give for `O=C1C[C@@H](O)[C@@H](O)[C@@H]2[C@@H]3C(=O)N(c4ccc(F)cc4F)C(=O)[C@@H]3CC[C@H]12` here?
**A.** The composite z-score was 0.139.

**Q.** Which composite z-score does the source give for `COC(=O)[C@H](C)NC(=O)CCC1CC(OC(=O)NCc2cccc3ccccc23)CC2(CCCC(COC(=O)NCCc3ccccc3OC)O2)O1` (stereo partly specified) here?
**A.** The composite z-score was -0.0645.

**Q.** How did the composite z-score turn out when `CC(=O)OC[C@H]1O[C@H](CCON=C(C)CCN2CCCc3nc(C)c(C)cc32)C=C[C@@H]1OC(C)=O` was run?
**A.** The composite z-score was 0.36.
